# Measurements: PubChem BioAssay (EPA / NIEHS)
# Calls of active or inactive are those of the source. How the source made its calls: active means hit-call score of the fitted dose curve at least 0.9, where 1 is the maximum; inactive means score below 0.9.
# Key:
# [1] = read-out: Thrombomodulin, THBD (gene 7056); test: BSK_CASM3C_Thrombomodulin: BioMAP Diversity Plus: CASM3C Assay for Thrombomodulin Biomarker Activity (AID 2283051); conditions: primary human coronary artery smooth muscle cells; actives raise or lower the signal;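 further: thrombomodulin protein level measured by ELISA 24 h after dosing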
# [2] = read-out: Tissue Factor, F3 (gene 2152); test: BSK_CASM3C_TissueFactor: BioMAP Diversity Plus: CASM3C Assay for Tissue Factor Biomarker Activity (AID 2283052); conditions: primary human coronary artery smooth muscle cells; actives raise or lower the signal;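 further: cell surface tissue factor protein level read by ELISA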
# [3] = read-out: Urokinase-type plasminogen activator receptor (uPAR), PLAUR (gene 5329); test: BSK_CASM3C_uPAR: BioMAP Diversity Plus: CASM3C Assay for Urokinase-type plasminogen activator receptor (uPAR) Biomarker Activity (AID 2283054); conditions: primary human coronary artery smooth muscle cells; actives raise or lower the signal;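 further: cell-surface uPAR protein level quantified by ELISA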
# [4] = read-out: Vascular cell adhesion molecule 1 (VCAM1), VCAM1 (gene 7412); test: BSK_CASM3C_VCAM1: BioMAP Diversity Plus: CASM3C Assay for Vascular cell adhesion molecule 1 (VCAM1) Biomarker Activity (AID 2283055); conditions: primary human coronary artery smooth muscle cells; actives raise or lower the signal;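 further: VCAM-1 protein level quantified by ELISA on the cells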
# [5] = read-out: Epidermal growth factor receptor (EGFR), EGFR (gene 1956); test: BSK_hDFCGF_EGFR: BioMAP Diversity Plus: hDFCGF Assay for Epidermal growth factor receptor (EGFR) Biomarker Activity (AID 2283057); conditions: primary human foreskin fibroblasts; actives raise or lower the signal
# Outline: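 Primary human foreskin fibroblasts were exposed to compound for 24 h, after which cell-surface EGFR was quantified by ELISA. Activity was fitted bidirectionally against the DMSO negative control as baseline.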
# [6] = read-out: Interleukin-8 (IL8), CXCL8 (gene 3576); test: BSK_hDFCGF_IL8: BioMAP Diversity Plus: hDFCGF Assay for Interleukin-8 (IL8) Biomarker Activity (AID 2283058); conditions: primary human foreskin fibroblasts; actives raise or lower the signal
# Outline: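 Cells used are human skin primary fibroblasts. Chemical is added, cultures run 24 h, then IL-8 is quantified by ELISA, and gain or loss versus DMSO control is fitted in both directions.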
# [7] = BSK_hDFCGF_Proliferation: Cell Proliferation Assessment in the BioMAP Diversity Plus: hDFCGF Assay (AID 2283059); conditions: primary human foreskin fibroblasts;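 further: curves fitted for both rise and fall of signal versus DMSO baseline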
# Outline: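 Primary human foreskin fibroblasts, sub-confluent; […]; 10% TCA fix, 0.1% SRB stain, A560 total protein. Gain/loss fitted bidirectionally vs DMSO control.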
# [8] = read-out: Macrophage colony-stimulating factor (MCSF), CSF1 (gene 1435); test: BSK_hDFCGF_MCSF: BioMAP Diversity Plus: hDFCGF Assay for Macrophage colony-stimulating factor (MCSF) Biomarker Activity (AID 2283060); conditions: primary human foreskin fibroblasts; actives raise or lower the signal
# Outline: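 Primary human foreskin fibroblasts dosed with chemical; 24 h later, M-CSF quantified by ELISA; curves fitted in both directions vs DMSO negative control.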
# [9] = BSK_hDFCGF_SRB: Viability Assessment in the BioMAP Diversity Plus: hDFCGF Assay (AID 2283061); conditions: primary human foreskin fibroblasts;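 further: cells exposed to compound for 24 h before the read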
# Outline: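 Readout is SRB absorbance at 560 nm, reflecting total protein in parallel cultures of human foreskin fibroblasts harvested 24 h after chemical dosing. Activity was fitted bidirectionally relative to DMSO.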
# [10] = read-out: TIMP metallopeptidase inhibitor 1 (TIMP1), TIMP1 (gene 7076); test: BSK_hDFCGF_TIMP1: BioMAP Diversity Plus: hDFCGF Assay for TIMP metallopeptidase inhibitor 1 (TIMP1) Biomarker Activity (AID 2283062); conditions: primary human foreskin fibroblasts; actives raise or lower the signal
# Outline: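 Human skin fibroblasts (primary), hDFCGF system; compound exposure 24 h; TIMP-1 by ELISA; bidirectional fit vs DMSO negative control; overt cytotoxicity by SRB in parallel wells.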
# [11] = read-out: Monokine induced gamma interferon (MIG), CXCL9 (gene 4283); test: BSK_hDFCGF_MIG: BioMAP Diversity Plus: hDFCGF Assay for Monokine induced gamma interferon (MIG) Biomarker Activity (AID 2283063); conditions: primary human foreskin fibroblasts; actives raise or lower the signal
# Outline: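 Chemicals were added to primary human foreskin fibroblast cultures, which were sampled 24 h later. MIG levels were then quantified by ELISA and responses fitted in both directions relative to DMSO.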
# [12] = read-out: Matrix Metallopeptidase 1 (MMP1), MMP1 (gene 4312); test: BSK_hDFCGF_MMP1: BioMAP Diversity Plus: hDFCGF Assay for Matrix Metallopeptidase 1 (MMP1) Biomarker Activity (AID 2283064); conditions: primary human foreskin fibroblasts; actives raise or lower the signal
# Outline: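 Primary human foreskin fibroblasts in the hDFCGF system were dosed with test chemical, and MMP1 was measured by ELISA 24 h later. Values come from bidirectional curve fitting against the DMSO baseline.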
# [13] = read-out: Vascular cell adhesion molecule 1 (VCAM1), VCAM1 (gene 7412); test: BSK_hDFCGF_VCAM1: BioMAP Diversity Plus: hDFCGF Assay for Vascular cell adhesion molecule 1 (VCAM1) Biomarker Activity (AID 2283065); conditions: primary human foreskin fibroblasts; actives raise or lower the signal;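 on AC50: VCAM-1 protein level quantified by ELISA after 24 h chemical exposure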
# Outline: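 Human foreskin fibroblast primary cells, chemical exposure 24 h; VCAM-1 by ELISA; bidirectional fit, DMSO = negative control/baseline.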
# [14] = read-out: Plasminogen activator inhibitor-1 (PAI1), SERPINE1 (gene 5054); test: BSK_hDFCGF_PAI1: BioMAP Diversity Plus: hDFCGF Assay for Plasminogen activator inhibitor-1 (PAI1) Biomarker Activity (AID 2283066); conditions: primary human foreskin fibroblasts; actives raise or lower the signal
# Outline: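 Human foreskin fibroblasts in the hDFCGF system were dosed with compound for 24 h; PAI-1 was quantified by ELISA. Bidirectional curve fitting used DMSO as negative control and baseline.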
# [15] = read-out: Intercellular Adhesion Molecule 1 (ICAM1), ICAM1 (gene 3383); test: BSK_KF3CT_ICAM1: BioMAP Diversity Plus: KF3CT Assay for Intercellular Adhesion Molecule 1 (ICAM1) Biomarker Activity (AID 2283067); conditions: primary human keratinocytes with fibroblasts; actives raise or lower the signal
# Outline: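 ICAM-1 levels are measured by ELISA 24 h after dosing a primary human co-culture of keratinocytes and foreskin fibroblasts. Activity in either direction is fitted relative to DMSO vehicle.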
# [16] = read-out: Interferon-gamma inducible Protein 10 (IP10), CXCL10 (gene 3627); test: BSK_KF3CT_IP10: BioMAP Diversity Plus: KF3CT Assay for Interferon-gamma inducible Protein 10 (IP10) Biomarker Activity (AID 2283068); conditions: primary human keratinocytes with fibroblasts; actives raise or lower the signal
# Outline: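 In a primary skin co-culture of keratinocytes and fibroblasts, IP-10 is quantified by ELISA at 24 h after dosing. SRB staining of parallel wells monitors overt toxicity. Curves are fitted both directions against DMSO.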
# [17] = BSK_KF3CT_SRB: Viability Assessment in the BioMAP Diversity Plus: KF3CT Assay (AID 2283069); conditions: primary human keratinocytes with fibroblasts;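 further: total protein by sulforhodamine B staining as a cytotoxicity measure; read 24 h after compound addition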
# Outline: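 Human primary keratinocyte plus foreskin fibroblast co-culture exposed to chemicals for 24 h. Total protein measured by 0.1% sulforhodamine B staining after 10% TCA fixation, read at 560 nm; bidirectional fitting versus DMSO baseline.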
# [18] = read-out: Interleukin-1 alpha (IL1a), IL1A (gene 3552); test: BSK_KF3CT_IL1a: BioMAP Diversity Plus: KF3CT Assay for Interleukin-1 alpha (IL1a) Biomarker Activity (AID 2283070); conditions: primary human keratinocytes with fibroblasts; actives raise or lower the signal
# Outline: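 Human keratinocyte plus foreskin fibroblast primary co-culture, sampled 24 h after chemical dosing. IL-1a measured by ELISA; responses fitted bidirectionally against DMSO baseline (negative control), so gain or loss of signal both count.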
# [19] = read-out: Collagen III, COL3A1 (gene 1281); test: BSK_hDFCGF_CollagenIII: BioMAP Diversity Plus: hDFCGF Assay for Collagen III Biomarker Activity (AID 2283056); conditions: primary human foreskin fibroblasts; actives raise or lower the signal
# Outline: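 ELISA read-out of collagen III from human skin fibroblast cultures sampled 24 h post-dosing. Values were derived by bidirectional fitting relative to the DMSO vehicle control.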
smiles,measurement,setting,value
O=c1[nH]sc2ccccc12,AC50,[1],4.73 µM (active)
same,AC50,[2],28 µM (active)
same,AC50,[3],11.3 µM (active)
same,AC50,[4],10.7 µM (active)
same,outcome,[5],inactive
same,AC50,[6],20 µM (active)
same,AC50,[7],0.281 µM (active)
same,AC50,[8],3.22 µM (active)
same,AC50,[9],7.21 µM (active)
same,AC50,[10],11.8 µM (active)
same,AC50,[11],5.92 µM (active)
same,AC50,[12],6.98 µM (active)
same,AC50,[13],1.82 µM (active)
same,AC50,[14],3.23 µM (active)
same,AC50,[15],20 µM (active)
same,AC50,[16],31.7 µM (active)
same,AC50,[17],35.7 µM (active)
same,AC50,[18],13.7 µM (active)
CCCOC(=O)c1cc(O)c(O)c(O)c1,outcome,[1],inactive
same,outcome,[2],inactive
same,outcome,[3],inactive
same,outcome,[4],inactive
same,outcome,[5],inactive
same,outcome,[6],inactive
same,AC50,[7],8.01 µM (active)
same,outcome,[8],inactive
same,outcome,[9],inactive
same,outcome,[10],inactive
same,AC50,[11],10.8 µM (active)
same,outcome,[12],inactive
same,outcome,[13],inactive
same,outcome,[14],inactive
same,outcome,[15],inactive
same,outcome,[16],inactive
same,outcome,[17],inactive
same,outcome,[18],inactive
Cc1c2ccccc2c(C)c2c1ccc1ccccc12,AC50,[1],20 µM (active)
same,outcome,[2],inactive
same,outcome,[3],inactive
same,outcome,[4],inactive
same,AC50,[5],5.45 µM (active)
same,outcome,[6],inactive
same,AC50,[7],7.26 µM (active)
same,AC50,[8],5.48 µM (active)
same,outcome,[9],inactive
same,outcome,[10],inactive
same,outcome,[11],inactive
same,outcome,[12],inactive
same,AC50,[13],3.97 µM (active)
same,AC50,[14],10.1 µM (active)
same,outcome,[15],inactive
same,outcome,[16],inactive
same,outcome,[17],inactive
same,outcome,[18],inactive
CC1(C)NC(=O)N(c2ccc([N+](=O)[O-])c(C(F)(F)F)c2)C1=O,outcome,[1],inactive
same,outcome,[2],inactive
same,outcome,[3],inactive
same,outcome,[4],inactive
same,outcome,[5],inactive
same,outcome,[6],inactive
same,outcome,[7],inactive
same,outcome,[8],inactive
same,outcome,[9],inactive
same,outcome,[10],inactive
same,outcome,[11],inactive
same,outcome,[12],inactive
same,outcome,[13],inactive
same,outcome,[15],inactive
same,outcome,[16],inactive
same,outcome,[17],inactive
same,outcome,[18],inactive
CN(C)C(=O)C1(N2CCCCC2)CCN(CC[C@@]2(c3ccc(Cl)c(Cl)c3)CN(C(=O)c3ccccc3)CCO2)CC1,AC50,[1],34.7 µM (active)
same,AC50,[2],31 µM (active)
same,AC50,[3],24.4 µM (active)
same,AC50,[4],30 µM (active)
same,AC50,[19],25.4 µM (active)
same,AC50,[5],9.57 µM (active)
same,AC50,[6],33.7 µM (active)
same,AC50,[7],5.15 µM (active)
same,AC50,[8],20.8 µM (active)
same,AC50,[9],13.3 µM (active)
same,AC50,[10],24.8 µM (active)
same,AC50,[11],33.3 µM (active)
same,AC50,[12],29.2 µM (active)
same,AC50,[13],14.9 µM (active)
same,AC50,[15],35.2 µM (active)
same,AC50,[16],31.3 µM (active)
same,AC50,[17],28.4 µM (active)
same,AC50,[18],34.3 µM (active)
Oc1ccccc1,outcome,[1],inactive
same,outcome,[2],inactive
same,outcome,[3],inactive
same,outcome,[4],inactive
same,outcome,[19],inactive
same,outcome,[5],inactive
same,outcome,[6],inactive
same,outcome,[7],inactive
same,outcome,[8],inactive
same,outcome,[9],inactive
same,outcome,[10],inactive
same,outcome,[11],inactive
same,outcome,[12],inactive
same,outcome,[13],inactive
same,outcome,[14],inactive
same,outcome,[15],inactive
same,outcome,[16],inactive
same,outcome,[17],inactive
same,outcome,[18],inactive
